Results filed as inconclusive are left out. Activity calls are given as the source filed them. Calls follow the shape of the dose curve; as a rule, active = well fitted inhibition curve with a large enough effect in the signal ratio in the repeat runs (not every such curve was filed as active); inconclusive = weak or mixed curves, or effect the other way; inactive = no such curve, though single readings can be large or run the other way; the % refers to the signal ratio.

Chain of Bile acid receptor (Homo sapiens) (Q96RI1 whole entry, looked up): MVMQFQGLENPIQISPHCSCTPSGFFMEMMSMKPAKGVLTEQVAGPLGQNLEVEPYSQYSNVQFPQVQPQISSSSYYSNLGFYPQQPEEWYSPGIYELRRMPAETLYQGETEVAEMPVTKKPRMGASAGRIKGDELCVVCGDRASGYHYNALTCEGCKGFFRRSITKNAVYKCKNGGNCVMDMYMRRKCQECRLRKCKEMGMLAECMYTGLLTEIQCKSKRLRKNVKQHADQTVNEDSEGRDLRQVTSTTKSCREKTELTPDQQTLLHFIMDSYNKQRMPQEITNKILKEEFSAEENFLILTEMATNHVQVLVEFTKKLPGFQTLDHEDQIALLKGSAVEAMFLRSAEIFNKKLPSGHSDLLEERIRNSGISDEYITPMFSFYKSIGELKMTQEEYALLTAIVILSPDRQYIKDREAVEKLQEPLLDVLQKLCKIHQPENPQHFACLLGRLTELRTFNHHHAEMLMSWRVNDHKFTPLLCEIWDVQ

The target in this assay is Bile acid receptor (Homo sapiens) (UniProt Q96RI1). Nature of the assay: qHTS assay to identify small molecule antagonists of the farnesoid-X-receptor (FXR) signaling pathway (AID 743217). The note with it: HEK293T FXR-UAS-bla, beta-lactamase ratio, CDCA-stimulated, 16 h; series mostly up to 62.6 µM. An excerpt:
U.S. Tox21 Program National Center for Advancing Translational Sciences [NCATS] NIH Chemical Genomics Center [NCGC] U.S. Environmental Protection Agency [EPA] National Institutes of Environmental Health Sciences [NIEHS] National Toxicology Program [NTP] U.S. Food and Drug Administration [FDA] Tox21 Assay Overview: The farnesoid-X-receptor (FXR), a nuclear hormone receptor, is highly expressed in liver, intestine, kidney and adrenal cortex. Natural ligands of FXR are the bile acids (Cholic acid, Chenodeoxy cholic acid etc). FXR is an important regulator of diverse metabolic pathways, including the bile acid homeostasis, lipid and glucose metabolisms. FXR regulates the expression of target genes by binding either as a monomer or as a heterodimer with the retinoid X receptor (RXR). Numerous studies have reported that FXR exerts protective function during cholestasis, diabetes, liver regeneration, and cancer. To identify compounds that inhibit FXR signaling, GeneBLAzer FXR-UAS-bla HEK 293T cell line (Invitrogen, Carlsbad, CA) containing a beta-lactamase reporter gene under the control of a UAS response element was used to screen the Tox21 10K compound library.
Tox21 Assay Protocol Summary: FXR-bla cells were dispensed at 5000 cells/5uL/well in 1536-well black wall/clear bottom plates using a Multidrop Combi (Thermo Fisher Scientific, Waltham, MA) dispenser. After the assay plates were incubated at 37C and 5% CO2 for 5 h, 23 nL of compounds dissolved in DMSO, positive controls or DMSO only was transferred to the assay plate by a Pintool station (Kalypsys, San Diego, CA), followed by addition of 1 uL Chenodeoxycholic acid (50 uM, final concentration in the wells). The assay plates were incubated at 37C for 16 h. After 1 uL of LiveBLAzerTM B/G FRET substrate was added using a Bioraptr Flying Reagent Dispenser (FRD) workstation (Beckman Coulter, Indianapolis, IN), the plates were incubated at room temperature for 2 h, and fluorescence intensity was measured by an Envision plate reader (PerkinElmer, Shelton, CT).
(qHTS replaces the single test concentration by a dilution series.)
With `CC1(C)O[C@@H]2C[C@H]3[C@@H]4CCC5=CC(=O)CC[C@]5(C)[C@@]4(F)[C@@H](O)C[C@]3(C)[C@]2(C(=O)CCl)O1`, the result was inactive.

Take `CC1=C2[C@H](/C=C(\C)C(=O)O)CC[C@@H](C)[C@H]2CC1`: the outcome was inactive.

`C1CCOC1`: the outcome was inactive.

With `CCC1(C)NC(=O)NC1=O` (stereo not given), the outcome was inactive.

Regarding `CCCc1c2oc(C(=O)O)cc(=O)c2cc2c(=O)cc(C(=O)O)n(CC)c12`, the result was inactive.

On to `COC(=O)c1ccc(OC)cc1`, for which the result was inactive.

Consider `CCOc1ccc(NC(N)=O)cc1`, for which the outcome was inactive.

For `CNCCC(Oc1ccccc1OC)c1ccccc1` (stereo not given), the outcome was inactive.

With `COc1cc(N)c(Cl)cc1C(=O)NC1CCN(Cc2ccccc2)CC1`, the outcome was inactive.

Regarding `OC[C@H]1O[C@@H](O[C@H]2[C@H](O)[C@@H](O)[C@H](O)O[C@@H]2CO)[C@H](O)[C@@H](O)[C@H]1O`, the result was inactive.

In the case of `Cc1cc2nc(N)sc2cc1C`, the result was inactive.

For the compound `COc1cc2c(cc1N)oc1ccccc12`, the outcome was inactive.

Regarding `O=C1CCC(C2CCCCC2)CC1`, the result was inactive.

With `CCc1nnc(NS(=O)(=O)c2ccc(N)cc2)s1`, the outcome was inactive.

In the case of `O=C1C=CC(=O)O1`, the outcome was inactive.

For `Cc1onc(-c2ccccc2)c1C(=O)Cl`, the outcome was inactive.

Turning to `COc1cc(C)ccc1C(C)C`, the outcome was inactive.

As for `CCCCCCCCc1ccc(S(=O)(=O)O)cc1`, the result was inactive.

As for `O=C(C(Cl)Cl)N1CCOC12CCCCC2`, the outcome was inactive.

As for `OCc1ccccc1O`, the result was inactive.

Take `N#CSCC(=O)O`: the outcome was inactive.

As to `C=CC(C)(O)CC/C=C(\C)CCC=C(C)C` (stereo not given), the outcome was inactive.

As for `CC1(C)C(=O)N(Cl)C(=O)N1Br`, the result was inactive.

In the case of `CCC(=O)c1ccc2c(c1)N(CCCN(C)C)c1ccccc1S2`, the outcome was inactive.

For `CC1CN(c2ccccc2)NC1=O` (stereo not given), the result was inactive.

Regarding `Cc1ccc(C)c(N)c1`, the outcome was inactive.

Regarding `CC(C)C(=O)OCC(C)(C)C(O)C(C)C` (stereo not given), the result was inactive.

For the compound `CCOc1ccc(OCC)c(Cl)c1`, the outcome was inactive.

For the compound `CC(=O)OC1C2(C)CCC(C2)C1(C)C` (stereo not given), the result was inactive.

For the compound `O=c1[nH]cnc2c1ncn2[C@@H]1O[C@H](CO)[C@@H](O)[C@H]1O`, the outcome was inactive.

With `CC(=O)N[C@@H](CC(C)C)C(=O)O`, the result was inactive.

As to `CN1[C@@H]2CC[C@H]1CC(OC(=O)c1c[nH]c3ccccc13)C2` (stereo not given in full), the outcome was inactive.

On to `NNS(=O)(=O)c1ccc(Oc2ccc(S(=O)(=O)NN)cc2)cc1`, for which the result was inactive.

Take `NCCC(O)(P(=O)(O)O)P(=O)(O)O`: the result was inactive.

Take `COC(=O)/C=C(/C)N`: the outcome was inactive.

With `CN1CCN(N)CC1`, the result was inactive.

In the case of `CCCCC(CC)COC(=O)COc1cc(Cl)c(Cl)cc1Cl` (stereo not given), the outcome was inactive.

As to `COC(=O)C(C)O` (stereo not given), the result was inactive.

On to `C[C@@H]1CN(c2c(F)c(N)c3c(=O)c(C(=O)O)cn(C4CC4)c3c2F)C[C@H](C)N1`, for which the result was inactive.

On to `CCOC(=O)C1CC(=O)C(=C(O)C2CC2)C(=O)C1` (stereo not given), for which the result was inactive.

For the origin of these results see PubChem BioAssay (Tox21).
